In PubChem BioAssay AID1159580 (chemical genetic matrix, 2015):
Values joined by “and” are separate entries in the source; they are usually repeats but may differ in a detail not shown here. Identical values can stand only once. Hit rate of the full screen: of about 5,500 compounds, about 2,000 (36%) were called active. Roughly 18% stayed inconclusive and do not appear here. Cut-off read from the data, not from the text of the source: active = normalized growth mostly below about 0.91 (no sharp cut-off); inconclusive = no clear call, values can overlap the other calls; inactive = mostly above about 0.92. The list shows a part of the results.

Assay: chemical genetic growth profiling, strain panel (AID 1159580);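 note: tested at 20 µM; growth read once vehicle control cultures reached saturation at 30 °C; 1 = growth at the plate median or of vehicle wells; lower values mean less growth of the strain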
Details: S. cerevisiae deletion strains, growth OD

Measured: normalized growth

C[C@@H]1O[C@@H](OC[C@H]2OC(Oc3c(-c4ccc(O)c(O)c4)oc4cc(O)cc(O)c4c3=O)[C@H](O)[C@@H](O)[C@@H]2O)[C@H](O)[C@H](O)[C@H]1O (some centres not stated)
inactive: locus YAL013W, strain DEP1, active compounds read low 0.995 | locus YAL021C, strain ccr4, active compounds read low 0.964 | locus YAL026C, strain drs2, active compounds read low 0.993 | locus YAL030W, strain snc1, active compounds read low 0.998 | locus YBL061C, strain skt5, active compounds read low 1.01 | locus YBR009C, strain hhf1, active compounds read low 0.994 | locus YBR021W, strain FUR4, active compounds read low 1.03 | locus YBR023C, strain chs3, active compounds read low 1 | locus YBR171W, strain sec66, active compounds read low 1 | locus YBR229C, strain ROT2, active compounds read low 1.01 | locus YBR231C, strain swc5, active compounds read low 1 | locus YBR279W, strain paf1, active compounds read low 0.996 | locus YCL011C, strain gbp2, active compounds read low 0.98 | locus YCL016C, strain dcc1, active compounds read low 0.982 | locus YCL029C, strain bik1, active compounds read low 0.988 | locus YCL061C, strain MRC1, active compounds read low 1.01 | locus YCL069W, strain vba3, active compounds read low 1.01 | locus YCR088W, strain abp1, active compounds read low 1.01 | locus YDL005C, strain med2, active compounds read low 1 | locus YDL035C, strain GPR1, active compounds read low 0.975 | locus YDL040C, strain nat1, active compounds read low 1 | locus YDL074C, strain BRE1, active compounds read low 0.949 | locus YDL101C, strain DUN1, active compounds read low 1 | locus YDL185W, strain tfp1, active compounds read low 0.941 | locus YDL192W, strain arf1, active compounds read low 0.989 | locus YDR001C, strain nth1, active compounds read low 0.986 | locus YDR069C, strain doa4, active compounds read low 1 | locus YDR101C, strain arx1, active compounds read low 0.983 | locus YDR137W, strain rgp1, active compounds read low 0.974 | locus YDR150W, strain NUM1, active compounds read low 0.996 | locus YDR159W, strain sac3, active compounds read low 1.07 | locus YDR162C, strain NBP2, active compounds read low 1.01 | locus YDR195W, strain ref2 1 | locus YDR297W, strain sur2, active compounds read low 1.01 | locus YDR318W, strain mcm21, active compounds read low 1 | locus YDR334W, strain swr1, active compounds read low 1 | locus YDR335W, strain msn5, active compounds read low 0.979 | locus YDR388W, active compounds read low 1 | locus YDR392W, strain spt3, active compounds read low 0.979 | locus YDR502C, strain sam2, active compounds read low 1.01 | locus YEL003W, strain gim4, active compounds read low 1.01 | locus YEL037C, strain rad23, active compounds read low 1.01 | locus YEL061C, strain CIN8 (second series), active compounds read low 1 | locus YEL061C, strain CIN8, active compounds read low 1.01 | locus YER015W, strain faa2, active compounds read low 0.973 | locus YER016W, strain bim1, active compounds read low 1 | locus YER110C, active compounds read low 0.985 | locus YER111C, strain swi4, active compounds read low 0.994 | locus YER155C, strain BEM2 (second series), active compounds read low 1.09 | locus YER155C, strain BEM2, active compounds read low 1 | locus YER167W, strain BCK2, active compounds read low 1.01 | locus YFR010W, strain ubp6, active compounds read low 1 | locus YGL078C, strain dbp3, active compounds read low 0.971 | locus YGL086W, strain mad1, active compounds read low 0.997 | locus YGL167C, strain pmr1, active compounds read low 0.975 | locus YGL173C, strain kem1, active compounds read low 1.02 | locus YGL227W, strain vid30, active compounds read low 1 | locus YGL240W, strain doc1, active compounds read low 1.04 | locus YGL248W, strain PDE1, active compounds read low 1.03 | locus YGL253W, strain hxk2, active compounds read low 0.991 | locus YGR078C, strain PAC10, active compounds read low 1.03 | locus YGR135W, strain pre9, active compounds read low 1.03 | locus YGR252W, strain gcn5, active compounds read low 1.09 | locus YHR013C, strain ard1, active compounds read low 0.979 | locus YHR027C, strain rpn1, active compounds read low 0.985 | locus YHR030C, strain SLT2, active compounds read low 0.992 and 1.1 | locus YHR079C, strain IRE1 (second series), active compounds read low 0.98 | locus YHR079C, strain IRE1, active compounds read low 1.07 | locus YHR094C, strain hxt1, active compounds read low 0.997 | locus YHR129C, strain ARP1, active compounds read low 1.01 | locus YHR142W, strain chs7, active compounds read low 0.969 | locus YHR200W, strain rpn10, active compounds read low 1 | locus YIL066C, strain RNR3, active compounds read low 1 | locus YIL073C, strain SPO22, active compounds read low 0.99 | locus YIL125W, strain kgd1, active compounds read low 0.994 | locus YIR030C, strain dcg1, active compounds read low 0.997 | locus YJL092W, strain hpr5, active compounds read low 1 | locus YJL095W, strain BCK1 (second series), active compounds read low 1 | locus YJL095W, strain BCK1, active compounds read low 1.07 and 1.06 | locus YJL115W, strain asf1, active compounds read low 0.968 | locus YJL129C, strain trk1, active compounds read low 0.987 | locus YJL134W, strain LCB3, active compounds read low 0.997 | locus YJL154C, strain vps35, active compounds read low 0.999 | locus YJL164C, strain tpk1, active compounds read low 0.974 | locus YJL166W, strain qcr8, active compounds read low 1.02 | locus YJL168C, strain set2, active compounds read low 0.996 | locus YJL187C, strain SWE1 (second series), active compounds read low 1.01
